# Assay results reported in PubChem BioAssay (NCATS).
# Values without a mark were called inactive. Inconclusive results are not listed. Where a call stands in place of a potency, no number is given. Active and inactive are the calls of the source. Unless noted, the call rests on the fitted dose curve; in most records, active means well fitted curve in the direction sought with a large enough effect; inconclusive means small, poorly fitted or top-dose-only effect, or another doubt; inactive means no such curve, though single readings can be large; an effect the other way counts as inactive or inconclusive.
# Tests used:
# [1] = target: Cytochrome P450 2C9 (Homo sapiens) (UniProt P11712); assay: qHTS Assay for Inhibitors and Substrates of Cytochrome P450 2C9 (AID 883); further: nearly all actives have a fitted effect of over 60% in size; further: potency means the concentration at half of the fitted maximal effect
# Procedure, shortened: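 Luminescent read-out of deoxyluciferin hydroxylation, normalized to 57uM sulphaphenazole (AC100). Reaction: 10nM enzyme, 100uM Luciferin-H (equal to KM), 25mM KPO4, 10 min compound preincubation, then 60 min with NADPH regeneration, both at 37C.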
# [2] = qHTS Assay for Identification of Small Molecule Agonists for Hypoxia Response Element Signaling Pathway (AID 914; active means well fitted activation curve with a large enough effect in the signal ratio, with a control signal flat, not every such curve was filed as active; the % refers to the signal ratio; further: potency means the concentration at half of the fitted maximal effect); settings: ME-180 (cervical carcinoma) HRE-bla reporter, beta-lactamase ratio, CoCl2, 17 h; activation: stronger effect = higher value
# Procedure, shortened: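 Read-out: CCF4 FRET ratio of 460nm to 530nm emission (excitation 405nm) after 2.5 hours at room temperature, taken from HRE-bla ME-180 cells that had been exposed to compound and EC50 CoCl2 for 17 hours.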
# [3] = target: Guanine nucleotide-binding protein G(i) subunit alpha-1 (Homo sapiens) (UniProt P63096); assay: qHTS Assay for Inhibitors of RGS12 GoLoco Motif Activity (Green Fluorophore) (AID 879);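 further: negative values mean loss of peptide binding seen as reduced polarization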
# Procedure, shortened: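 Fluorescence polarization assay: 50 nM Gαi1 with 10 nM FITC-labeled RGS12 GoLoco peptide in 10 mM Tris pH 7.5, 150 mM NaCl, 0.1 mM GDP, 0.05% NP40, 10 min at room temperature with compound.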
# [4] = qHTS Assay for Identification of Small Molecule Agonists for Thrombopoietin (TPO) Signaling Pathway (AID 917)
# Procedure, shortened: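 Murine Ba/F3 cells stably expressing human TPO receptor and a Glycoprotein IIb promoter–luciferase reporter were IL-3-starved overnight, then treated with compounds plus TPO (26 pM final, its EC50) for 24 hrs at 37 C; luminescence was read.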
# [5] = target: Pyruvate kinase (Leishmania mexicana) (UniProt Q27686); assay: qHTS Validation Assay for Inhibitors of Leishmania Mexicana Pyruvate Kinase (AID 945)
# Procedure, shortened: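 Substrate mix (0.5 mM PEP, 0.1 mM ADP, 7 mM MgCl2, 50 mM KCl, pH 7.2 imidazole) received compound by pin tool, then 0.2 nM LmPYK E451W. After 1 h at room temperature, PKLight was added and luminescence measured.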
# [6] = target: Pyruvate kinase PKM (Homo sapiens) (UniProt P14618); assay: qHTS Assay for Activators of Human Muscle Pyruvate Kinase (AID 954; active means well fitted curve in the direction sought with a large enough effect, not every such curve was filed as active)
# Procedure, shortened: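 Human PKM2 activity is measured as ATP generation, detected by luciferase-coupled luminescence. The enzyme (0.1 nM) acts on 0.5 mM PEP and 0.1 mM ADP for 1 h at ambient temperature; data are normalized to uninhibited and full-inhibition wells.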
# [7] = target: Alpha-galactosidase A (Homo sapiens) (UniProt P06280); assay: Counterscreen for Glucocerebrosidase Inhibitors: qHTS Assay for Human alpha-Galactosidase at pH 4.5 (AID 992)
# Procedure, shortened: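 Quantitative HTS: compounds tested from 0.7 nM up to 77 uM against 2 nM enzyme with 80 uM 4-MU alpha-D-galactopyranoside. The 20 min room-temperature reaction is stopped with 1M NaOH/1M glycine, pH 10.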
# [8] = target: alpha-glucosidase (Oryza sativa, rice) (UniProt Q653V4); assay: Counterscreen for Glucocerebrosidase Inhibitors: qHTS Assay for Rice alpha-Glucosidase at pH 5.0 (AID 997)
# Procedure, shortened: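 Rice alpha-glucosidase (4 nM final) with 400 uM 4-methylumbelliferyl-alpha-D-glucopyranoside in citrate buffer pH 5.0, 20 min at room temperature, stopped at pH 10; fluorescence 365/440 nm, compounds 0.7 nM–77 uM, AC50 from Hill fits.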
# [9] = Cytotoxicity counterscreen for NFkB agonists and antagonists (AID 624476);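 further: cells exposed to compound for 48 hours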
# [10] = qHTS Assay for Identification of Small Molecule Agonists for NFkB Signaling Pathway. (AID 624478)
# Procedure, shortened: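 NFkB-bla ME-180 cells (beta-lactamase reporter under NFkB response element) were plated overnight, treated with compound plus TNF alpha at 10 pM final (its EC50) for 5 hrs at 37 C, then loaded with LiveBLAzer substrate for 2 hrs.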
# [11] = qHTS Assay for Identification of Small Molecule Antagonists for NFkB Signaling Pathway. (AID 624479; calls by dose curve;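 further: pathway stimulated with TNF alpha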)
# Cytochrome P450 2C9 (Homo sapiens), sequence (P11712 whole entry, looked up): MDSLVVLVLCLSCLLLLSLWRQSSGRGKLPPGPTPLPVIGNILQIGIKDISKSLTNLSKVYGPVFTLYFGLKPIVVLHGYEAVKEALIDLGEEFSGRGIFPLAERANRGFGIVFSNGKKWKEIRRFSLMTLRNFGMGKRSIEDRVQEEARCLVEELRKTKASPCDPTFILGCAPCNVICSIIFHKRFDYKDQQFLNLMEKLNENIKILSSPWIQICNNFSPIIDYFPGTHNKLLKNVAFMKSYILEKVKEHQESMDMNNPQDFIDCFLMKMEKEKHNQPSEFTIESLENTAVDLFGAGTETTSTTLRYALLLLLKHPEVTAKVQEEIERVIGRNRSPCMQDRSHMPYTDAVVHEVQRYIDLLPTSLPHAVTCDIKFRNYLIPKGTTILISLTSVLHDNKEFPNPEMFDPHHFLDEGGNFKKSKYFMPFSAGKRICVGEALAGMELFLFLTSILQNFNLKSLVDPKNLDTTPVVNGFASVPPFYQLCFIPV
# Pyruvate kinase (Leishmania mexicana), sequence (Q27686 2-499 E452W): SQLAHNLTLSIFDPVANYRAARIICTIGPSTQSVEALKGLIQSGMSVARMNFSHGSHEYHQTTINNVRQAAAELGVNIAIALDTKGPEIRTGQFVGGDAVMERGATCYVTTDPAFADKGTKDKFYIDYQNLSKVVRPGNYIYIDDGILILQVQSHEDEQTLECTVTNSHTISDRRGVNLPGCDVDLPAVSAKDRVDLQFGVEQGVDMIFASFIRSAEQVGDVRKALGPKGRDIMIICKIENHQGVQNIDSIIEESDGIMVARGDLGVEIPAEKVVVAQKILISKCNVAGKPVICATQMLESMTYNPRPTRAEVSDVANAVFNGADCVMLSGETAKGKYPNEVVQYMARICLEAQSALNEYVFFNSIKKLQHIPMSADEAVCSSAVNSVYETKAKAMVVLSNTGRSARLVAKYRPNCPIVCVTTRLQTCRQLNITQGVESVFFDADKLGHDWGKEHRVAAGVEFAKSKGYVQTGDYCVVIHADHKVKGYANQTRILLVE
# Guanine nucleotide-binding protein G(i) subunit alpha-1 (Homo sapiens), sequence (P63096 whole entry, looked up): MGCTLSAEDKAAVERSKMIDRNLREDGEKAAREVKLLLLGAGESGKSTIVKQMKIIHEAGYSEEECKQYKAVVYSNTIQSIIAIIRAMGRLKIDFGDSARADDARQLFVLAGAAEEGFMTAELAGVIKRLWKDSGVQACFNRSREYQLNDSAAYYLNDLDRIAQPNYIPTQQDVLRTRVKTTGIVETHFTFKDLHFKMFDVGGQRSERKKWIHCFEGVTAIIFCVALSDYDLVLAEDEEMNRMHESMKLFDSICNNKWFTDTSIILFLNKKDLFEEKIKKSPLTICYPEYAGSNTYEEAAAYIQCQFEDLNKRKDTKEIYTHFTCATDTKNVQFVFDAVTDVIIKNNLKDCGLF
# Pyruvate kinase PKM (Homo sapiens), sequence (P14618 whole entry, looked up): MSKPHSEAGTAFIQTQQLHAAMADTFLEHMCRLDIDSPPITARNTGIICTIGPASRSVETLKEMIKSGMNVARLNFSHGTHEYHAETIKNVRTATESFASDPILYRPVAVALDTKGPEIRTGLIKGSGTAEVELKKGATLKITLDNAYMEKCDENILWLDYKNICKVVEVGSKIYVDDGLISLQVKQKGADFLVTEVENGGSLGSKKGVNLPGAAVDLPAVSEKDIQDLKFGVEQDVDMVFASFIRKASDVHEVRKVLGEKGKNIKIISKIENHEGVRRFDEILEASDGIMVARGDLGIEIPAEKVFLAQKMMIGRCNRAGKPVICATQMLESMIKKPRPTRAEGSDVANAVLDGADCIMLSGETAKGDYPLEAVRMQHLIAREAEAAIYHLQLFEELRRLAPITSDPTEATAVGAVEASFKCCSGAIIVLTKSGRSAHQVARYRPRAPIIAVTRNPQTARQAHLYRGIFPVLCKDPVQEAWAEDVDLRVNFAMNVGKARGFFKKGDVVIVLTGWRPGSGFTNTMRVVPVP
# Alpha-galactosidase A (Homo sapiens), sequence (P06280 whole entry, looked up): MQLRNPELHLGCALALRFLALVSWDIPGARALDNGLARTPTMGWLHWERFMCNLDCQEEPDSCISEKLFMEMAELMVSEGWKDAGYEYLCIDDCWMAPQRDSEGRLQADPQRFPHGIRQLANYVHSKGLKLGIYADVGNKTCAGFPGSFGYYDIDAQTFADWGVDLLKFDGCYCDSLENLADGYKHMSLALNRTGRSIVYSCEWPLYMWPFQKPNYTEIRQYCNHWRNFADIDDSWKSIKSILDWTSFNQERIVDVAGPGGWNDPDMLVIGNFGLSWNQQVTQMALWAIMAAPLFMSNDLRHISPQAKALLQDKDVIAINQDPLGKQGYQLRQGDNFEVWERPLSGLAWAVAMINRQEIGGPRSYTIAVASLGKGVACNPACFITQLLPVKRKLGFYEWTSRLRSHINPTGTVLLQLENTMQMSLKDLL
structure (smiles),measurement,setting,value
COc1cc(N)c(Cl)cc1C(=O)N[C@H]1CCN(CCCOc2ccc(F)cc2)C[C@H]1OC,outcome,[1],inactive
O=c1cc(-c2cccc(O)c2)oc2cc(O)ccc12,Potency,[1],25.1 µM (active)
CC(=O)[C@@H]1CC[C@@H]2[C@@H]3C[C@H](C)C4=CC(=O)CC[C@@]4(C)[C@H]3[C@H](O)C[C@]21C,Potency,[1],0.398 µM (active)
FC(F)(F)c1ccccc1-c1ccc2ncnc(NC3CCNCC3)c2c1,"activity change, negative = inhibition",[1],12.9% [at 2.29 µM]
same,activation,[2],-6.93%
C[C@@H](Cc1cccc(C(F)(F)F)c1)NCCOC(=O)c1ccccc1,Potency,[1],inactive
COc1cccc(-c2nc(NCCc3c[nH]c4ccc(OC)cc34)c3ccccc3n2)c1,Potency,[1],0.794 µM (active)
NCCC(=O)N[C@@H](Cc1cnc[nH]1)C(=O)O,Potency,[1],inactive
Cc1cc2ccc(=O)oc2cc1OC[C@@H](O)C(C)(C)O,Potency,[1],inactive
C[C@@]12CC[C@@H]3c4ccc(O)cc4CC[C@H]3[C@H]1C[C@@H](O)[C@H]2O,Potency,[1],inactive
CC=C(/C(=C/C)c1ccc(O)cc1)c1ccc(O)cc1,Potency,[1],0.794 µM (active)
C[C@@H](CN1c2ccccc2Sc2ccccc21)N(C)C,outcome,[3],inactive
same,outcome,[4],inactive
same,outcome,[5],inactive
same,outcome,[6],inactive
same,outcome,[7],inactive
same,outcome,[8],inactive
CO/N=C(\C(=O)N[C@@H]1C(=O)N2C(C(=O)O)=C(COC(N)=O)CS[C@@H]12)c1ccco1,activation,[2],3.41%
C/C(=C\CNc1ncnc2nc[nH]c12)CO,Potency,[1],inactive
C=Cc1c(C)c2cc3nc(cc4[nH]c(cc5nc(cc1[nH]2)C(C)=C5CCC(=O)O)c(CCC(=O)OC)c4C)[C@@]1(C)C3=CC=C(C(=O)OC)[C@H]1C(=O)OC (tested in a mixture with another compound),Potency,[1],1.26 µM (active)
CC(=O)N[C@H](CS)C(=O)O,Potency,[1],inactive
C[C@@]12CCC(=O)C[C@@H]1CC(=O)[C@H]1[C@H]3CCC[C@]3(C)C(=O)C[C@@H]12 (tested in a mixture with another compound),activation,[2],-12.7%
C[C@@]1(O)CCOC(=O)C1,Potency,[1],inactive
CC(=O)S[C@H]1CC2=CC(=O)CC[C@@]2(C)[C@H]2CC[C@@]3(C)[C@H](CC[C@]34CCC(=O)O4)[C@@H]12,activation,[2],-20.6%
C=C(C)[C@H]1CC[C@]2(CO)CC[C@]3(C)[C@@H](CC[C@H]4[C@@]5(C)CC[C@@H](O)C(C)(C)[C@@H]5CC[C@@]43C)[C@H]12,Potency,[2],1.26 µM (active)
COc1ccc2c(c1)N(C[C@@H](C)CN(C)C)c1ccccc1S2,activation,[2],-28.7%
CC/C=C\C[C@H]1C(=O)CC[C@@H]1CC(=O)O,Potency,[1],inactive
CCC(C)(C)C(=O)O[C@@H]1C[C@H](C)C=C2C=C[C@H](C)[C@@H](CC[C@H]3C[C@@H](O)CC(=O)O3)[C@H]21,outcome,[9],inactive
same,outcome,[10],inactive
same,outcome,[11],inactive
